Most compounds without a hit are left out; they make up all but 8.3% or so of the library.
MARV entry inh: qHTS for inhibitors of binding or entry into cells for Marburg Virus; Marburg virus pseudotyped entry inhibition, cell reporter; Potency, µM (highest dose often 37.8 µM), inactives show top-dose activity change, negative = inhibition, usual class: inhibitors; 1.8% of 300,000 active; AID 540276, 2011; calls by dose curve; tested in HEK293 cells; note: potency is the fitted concentration of half-maximal effect
HCMV inh: qHTS Assay for inhibitors of the human cytomegalovirus (HCMV). HFF cells, HCMV-luciferase reporter, 72 h; stronger effect = lower value. AID 1259415, 2018. activity change, negative = inhibition, % at 57.5 µM. 4.5% of 410,000 active; in the data active = activity change below about -60%; inconclusive = no clear call, values can overlap the other calls; inactive = above about -39%
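Human foreskin fibroblasts infected with luciferase-reporter HCMV at MOI 1 PFU/cell, compounds at two doses. Luciferase measured 72 h post infection; normalized to buffer-only basal and Salinomycin (10uM) controls.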
FMDV inh: High Throughput Screening for Foot and Mouth Disease Virus Antivirals; FMDV antiviral cell-based qHTS; Potency, µM (highest dose often 57.9 µM), for the others: at the top dose activity change, negative = inhibition, hits mostly inhibitors; 1.2% of 410,000 active; calls by dose curve; tested in HEK293T cells; note: read-out not given here; potency is the fitted concentration of half-maximal effect; nearly all actives have a fitted effect of over 45% in size
LASV entry inh: qHTS for Inhibitors of binding or entry into cells for Lassa Virus; Lassa virus pseudotype entry inhibition, cell reporter; Potency, µM (titrated, usually from 37.9 µM), for inactives: top-dose activity change, negative = inhibition, actives largely listed as inhibitors; 1.2% of 300,000 active; AID 540256, 2011; calls by dose curve; tested in HEK293 cells; note: potency is the fitted concentration of half-maximal effect; nearly all actives have a fitted effect of over 50% in size
FBPA Giardia inh: qHTS Assay for Inhibitors of Fructose-1,6-bisphosphate Aldolase from Giardia Lamblia; A8B2U2; Potency, µM (series often up to 59.6 µM), for the others: at the highest dose activity, negative = inhibition, actives largely listed as inhibitors; 0.71% of 290,000 active; purified Giardia FBPA; AID 2451, 2010; note: potency is the fitted concentration of half-maximal effect; nearly all actives have a fitted effect of over 55% in size
Target sequence (A8B2U2 whole entry, looked up): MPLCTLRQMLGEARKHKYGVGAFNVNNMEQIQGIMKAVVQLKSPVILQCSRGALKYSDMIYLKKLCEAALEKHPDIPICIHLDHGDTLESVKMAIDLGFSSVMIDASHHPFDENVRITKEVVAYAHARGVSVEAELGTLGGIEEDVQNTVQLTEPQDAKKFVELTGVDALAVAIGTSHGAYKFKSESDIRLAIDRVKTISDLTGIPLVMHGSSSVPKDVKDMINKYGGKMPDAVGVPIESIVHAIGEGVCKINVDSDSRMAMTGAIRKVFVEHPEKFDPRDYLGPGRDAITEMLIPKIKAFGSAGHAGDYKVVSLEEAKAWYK
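40 nM FBPA preincubated 10 min at RT with compound (up to 57.5 uM final), then substrate plus GAPDH/TPI/NAD/arsenate coupling and diaphorase/resazurin added. Fluorescence read after 20 min at RT, 525/598 nm.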
HCV inh: qHTS Assay for Inhibitors of Hepatitis C Virus (HCV). Huh7.5.1 HCVcc-Cre infection, luciferase reporter, 44 h. Potency, µM (highest dose often 41.8 µM), for the others: top-dose activity change, negative = inhibition, most hits filed as inhibitors. 3.4% of 340,000 active. AID 651820, 2012; note: potency is the fitted concentration of half-maximal effect
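HCVcc-Cre virus at an moi near 0.5 was added right after compound to cells cultured 4 h from seeding (1,000 cells/well). Luciferase activity was determined 44 h later, 15 min after substrate addition at RT.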
Numbers without * were called inactive; u = inconclusive; x = no result given; [ ] = dose if it differs, or a comment. Unless noted, calls come from the whole dose curve; as a rule, active = well fitted curve in the direction sought with a large enough effect; inconclusive = small, poorly fitted or top-dose-only effect, or another doubt; inactive = no such curve, though single readings can be large; an effect the other way counts as inactive or inconclusive. % is set by controls: 0 for no effect and ±100 for the full control effect.

SMILES	MARV entry inh	HCMV inh	FMDV inh	LASV entry inh	FBPA Giardia inh	HCV inh
Cc1ccc2nc(-c3ccc(NC(=O)COC(=O)c4ccc([N+](=O)[O-])o4)cc3)sc2c1	4µM*	u	-63%	7.1µM*	7%	13%
Cc1cccc(N2CCN(C(=S)c3ccc([N+](=O)[O-])cc3)CC2)c1	-12%	-63*	-11%	-21%	-1%	10%
Cc1cc(S(=O)(=O)Nc2cc3c(cc2NCc2ccccc2)n(C)c(=O)n3C)ccc1F	4%[46.1 µM]	-21	18%	19%[46.1 µM]	x	x
C=CCc1cc(OC)ccc1OCCN1CC(C)OC(C)C1 (centres undefined)	x	19	-14%	x	u	4%
CS(=O)(=O)c1ccc(C(=O)OCC(=O)N2CCN(CCC3CCCCC3)CC2)cc1[N+](=O)[O-]	x	-103*	25µM*	x	x	x
O=C(CSCc1ccc(F)cc1)N1CCN(c2ccccc2)CC1	-2%	0	12%	u	1%	1%
Cc1cccc(NC(=O)CSc2cc(C)c3ccccc3n2)c1	2.2µM*	-74*	-26%	u	x	x
COc1ccc(C(CNC(=O)c2cc3c(s2)CCC(C)C3)N2CCCC2)cc1 (centres undefined)	x	u	9%	x	x	10µM*
Cc1cc(Nc2ccc(F)cc2C)n2nc(C)nc2n1	x	18	-7%	x	0%	15%
C=CCNc1cccc2c1S(=O)(=O)N[C@H](Cc1ccccc1)CO2	x	-30	x	x	x	x
Cn1nnnc1Sc1ncnc2scc(-c3ccsc3)c12	x	-97*	16µM*	x	x	x
Cc1ccnc2c(N3C(=O)C4C5c6ccccc6C(c6ccccc65)C4C3=O)cccc12 (centres undefined)	u	u	u	21µM*	0%	u
CC1=CC2C(=O)c3cccc(O)c3C(=O)C2C(O)=C1 (centres undefined)	x	x	3%	x	-22%	x
Cc1noc(C)c1-c1ccc2ncnc(N3CCOCC3)c2c1	x	x	20%	x	2%	x
CN1C(=S)SC(/[N+]([O-])=C/c2ccc(Cl)cc2)C1(C)C (centres undefined)	1%[46.1 µM]	-65*	11%	-13%	-5%	16%
Cc1cc2cc(C(c3nnnn3Cc3ccco3)N3CCCCC3)c(=O)[nH]c2cc1C (centres undefined)	-16%	-12	x	-13%	-14%	u
Cc1ccc(Cn2c(CN3CCN(c4cccc(Cl)c4)CC3)nc3c2c(=O)n(C)c(=O)n3C)cc1	-3%[46.1 µM]	28	-19%	-23%[46.1 µM]	x	x
Cc1ccc(S(=O)(=O)c2cc3c(=O)n4ccccc4nc3n(C3CCCC3)c2=N)cc1	0%[46.1 µM]	8	-11%	24%[46.1 µM]	4%	5µM*
COc1ccc(Cl)cc1Nc1nc2ccc(C(=O)c3ccccc3)cc2n2cnnc12	x	u	0%	u	x	x
C[C@@H]1O[C@@H](O[C@H]2C[C@@H](O)[C@]3(CO)[C@H]4[C@H](O)C[C@]5(C)[C@@H](C6=CC(=O)OC6)CC[C@]5(O)[C@@H]4CC[C@]3(O)C2)[C@H](O)[C@H](O)[C@H]1O	0.065µM*	x	u	0.046µM*	4%	2.2µM*
O=C(NC1CC2CCCC(C1)N2Cc1ccccc1)c1cccc(Cl)c1 (centres undefined)	1.3µM*	-40	-12%	1%	-30%	-7%
Cc1cc2c(c(=O)o1)[C@H](O)[C@H]1O[C@@H]1C2=O	x	x	x	x	-4%[12.9 µM]	x
COc1ccc(-c2nc3cnc(OC)nc3n(C3CC3)c2=O)cc1	x	x	-4%	x	4%	x
CCc1ccc(-n2c(=O)c3c(C)c(C)sc3n(CC(=O)NCc3ccc(C)cc3)c2=O)cc1	1%[46.1 µM]	8	-7%	-5%[46.1 µM]	x	x
C[C@H]1C=CCC(=O)N[C@@H](c2ccccc2)[C@@H](C)C=CCC(=O)N[C@@H]1c1ccccc1	u	x	x	-13%[14.3 µM]	x	x
SMILES	MARV entry inh	HCMV inh	FMDV inh	LASV entry inh	FBPA Giardia inh	HCV inh
COc1ccc(C=C2CS(=O)(=O)CC(=Cc3ccc(OC)cc3)C2=O)cc1	x	-99*	13µM*	x	x	x
CSc1ccc(/C=C/C(=O)c2ccc(O)cc2)cc1	-20%	-5	-36%	-32%	13%	1%
COC(=O)C(CC(C)C)NS(=O)(=O)c1ccccc1Br (centres undefined)	x	x	x	x	-2%	x
COc1ccccc1-c1sc2cc3c(cc2c1C#CC1(O)CCCCC1)OCO3	x	-23	-4%	x	x	u
CCOc1ccccc1NC(=O)N1CCN(Cc2cc(=O)n3nc(-c4ccc(C)cc4)sc3n2)CC1	x	8	-14%	21%[46.1 µM]	x	x
CCCOC(=O)NCCCN(C)C	x	x	x	x	0%	x

Source: PubChem (National Center for Advancing Translational Sciences (NCATS))
